Assay results: PubChem BioAssay AID1159580 (chemical genetic matrix, 2015)
About 2,000 (36%) of roughly 5,500 compounds were called active. Roughly 18% stayed inconclusive and do not appear here. Rule as the data show it: active = normalized growth mostly below about 0.91 (no sharp cut-off); inconclusive = no clear call, values can overlap the other calls; inactive = mostly above about 0.92. The list shows a part of the results.

Assay: chemical genetic growth profiling, strain panel (AID 1159580);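 also: tested at 20 µM; growth read once vehicle control cultures reached saturation at 30 °C; 1 = growth at the plate median or of vehicle wells; lower values mean less growth of the strain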
Conditions: S. cerevisiae deletion strains, growth OD
[1] = locus YAR019C, strain CDC15, stronger effect = lower value
[2] = locus YBL105C, strain PKC1, stronger effect = lower value
[3] = locus YBR135W, strain CKS1, stronger effect = lower value
[4] = locus YBR136W, strain MEC1, stronger effect = lower value
[5] = locus YBR160W, strain CDC28, stronger effect = lower value
[6] = locus YDL017W, strain CDC7, stronger effect = lower value
[7] = locus YDL028C, strain MPS1, stronger effect = lower value
[8] = locus YDL101C, strain DUN1, stronger effect = lower value
[9] = locus YDL108W, strain KIN28, stronger effect = lower value
[10] = locus YDL132W, strain cdc53, stronger effect = lower value
[11] = locus YDL214C, strain PRR2, stronger effect = lower value
[12] = locus YDR052C, strain DBF4, stronger effect = lower value
[13] = locus YDR054C, strain cdc34, stronger effect = lower value
[14] = locus YDR226W, strain ADK1, stronger effect = lower value
[15] = locus YDR477W, strain SNF1, stronger effect = lower value
[16] = locus YER123W, strain YCK3, stronger effect = lower value
[17] = locus YER133W, strain GLC7, stronger effect = lower value
[18] = locus YFL009W, strain cdc4, stronger effect = lower value
[19] = locus YFL029C, strain CAK1, stronger effect = lower value
[20] = locus YFR003C, strain YPI1, stronger effect = lower value
[21] = locus YFR019W, strain FAB1, stronger effect = lower value
[22] = locus YFR028C, strain CDC14, stronger effect = lower value
[23] = locus YGR040W, strain KSS1, stronger effect = lower value
[24] = locus YGR052W, strain FMP48, stronger effect = lower value
[25] = locus YGR092W, strain DBF2, stronger effect = lower value
[26] = locus YHR030C, strain SLT2, stronger effect = lower value
[27] = locus YHR079C, strain IRE1, stronger effect = lower value
[28] = locus YHR082C, strain KSP1, stronger effect = lower value
[29] = locus YHR205W, strain SCH9, stronger effect = lower value
[30] = locus YIL147C, strain SLN1, stronger effect = lower value
[31] = locus YJL095W, strain BCK1, stronger effect = lower value
[32] = locus YJL128C, strain PBS2, stronger effect = lower value
[33] = locus YJL157C, strain FAR1, stronger effect = lower value
[34] = locus YJR016C, strain ILV3, stronger effect = lower value
[35] = locus YJR066W, strain TOR1 (second series), stronger effect = lower value
[36] = locus YJR066W, strain TOR1, stronger effect = lower value
[37] = locus YKL048C, strain ELM1, stronger effect = lower value
[38] = locus YKL067W, strain YNK1, stronger effect = lower value
[39] = locus YKL101W, strain HSL1, stronger effect = lower value
[40] = locus YKL193C, strain SDS22, stronger effect = lower value
[41] = locus YKL203C, strain TOR2, stronger effect = lower value
[42] = locus YLR113W, strain HOG1, stronger effect = lower value
[43] = locus YLR133W, strain CKI1, stronger effect = lower value
[44] = locus YLR403W, strain SFP1, stronger effect = lower value
[45] = locus YML070W, strain DAK1, stronger effect = lower value
[46] = locus YMR001C, strain CDC5, stronger effect = lower value
[47] = locus YMR205C, strain PFK2 (second series), stronger effect = lower value
[48] = locus YMR277W, strain FCP1, stronger effect = lower value
[49] = locus YNL006W, strain LST8, stronger effect = lower value
[50] = locus YNL020C, strain ARK1, stronger effect = lower value
[51] = locus YNL161W, strain CBK1, stronger effect = lower value
[52] = locus YNL183C, strain NPR1, stronger effect = lower value
[53] = locus YNL207W, strain RIO2, stronger effect = lower value
[54] = locus YNL222W, strain SSU72, stronger effect = lower value
[55] = locus YNL307C, strain MCK1 (second series), stronger effect = lower value
[56] = locus YOL078W, strain AVO1, stronger effect = lower value
[57] = locus YOL136C, strain PFK27, stronger effect = lower value
[58] = locus YOR061W, strain CKA2, stronger effect = lower value
[59] = locus YOR119C, strain RIO1, stronger effect = lower value
[60] = locus YOR231W, strain MKK1, stronger effect = lower value
[61] = locus YOR329C, strain SCD5, stronger effect = lower value
[62] = locus YPL031C, strain PHO85, stronger effect = lower value
[63] = locus YPL153C, strain RAD53, stronger effect = lower value
[64] = locus YPL204W, strain HRR25, stronger effect = lower value
[65] = locus YPL209C, strain IPL1, stronger effect = lower value
[66] = locus YPL256C, strain CLN2, stronger effect = lower value
[67] = locus YPR025C, strain CCL1, stronger effect = lower value
[68] = locus YPR106W, strain ISR1, stronger effect = lower value
[69] = locus YPR111W, strain DBF20, stronger effect = lower value
[70] = strain NNK1, stronger effect = lower value
[71] = strain TSCII, stronger effect = lower value

Measured: normalized growth

CCCCN(C)C(=O)c1cc([N+](=O)[O-])cc2c1-c1ccc([N+](=O)[O-])cc1C2=C(C#N)C#N
inactive: [1] 0.984 | [2] 0.988 | [3] 0.985 | [4] 0.977 | [5] 0.979 | [6] 0.985 | [7] 0.976 | [8] 0.98 | [9] 0.974 | [10] 0.969 | [11] 0.983 | [12] 0.975 | [13] 0.98 | [14] 0.994 | [15] 0.972 | [16] 0.942 | [17] 0.984 | [18] 0.983 | [19] 0.98 | [20] 0.984 | [21] 0.961 | [22] 0.98 | [23] 0.978 | [24] 0.953 | [25] 0.944 | [26] 0.968 | [27] 0.957 | [28] 1.04 | [29] 0.976 | [30] 0.982 | [31] 0.868 | [32] 0.959 | [33] 0.988 | [34] 0.973 | [35] 0.971 | [36] 0.973 | [37] 0.98 | [38] 0.971 | [39] 0.951 | [40] 0.977 | [41] 1.01 | [42] 0.871 | [43] 0.99 | [44] 0.966 | [45] 0.94 | [46] 0.977 | [47] 0.985 | [48] 0.976 | [49] 0.983 | [50] 0.985 | [51] 0.983 | [52] 0.968 | [53] 0.979 | [54] 0.978 | [55] 0.907 | [56] 0.968 | [57] 0.941 | [58] 0.971 | [59] 1.03 | [60] 0.876 | [61] 0.99 | [62] 0.967 | [63] 0.986 | [64] 0.958 | [65] 0.986 | [66] 0.968 | [67] 0.982 | [68] 0.985 | [69] 0.993 | [70] 0.994 | [71] 0.98

CC(=O)ON=C1c2cc([N+](=O)[O-])ccc2-c2ccc([N+](=O)[O-])cc21
inactive: [1] 0.948 | [2] 0.942 | [3] 0.949 | [4] 0.939 | [5] 0.955 | [6] 0.954 | [7] 0.933 | [8] 0.963 | [9] 0.937 | [10] 0.971 | [11] 0.85 | [12] 0.953 | [13] 0.942 | [14] 0.983 | [15] 0.729 | [16] 0.793 | [17] 0.867 | [18] 0.966 | [19] 0.948 | [20] 0.935 | [21] 0.933 | [22] 0.963 | [23] 0.702 | [24] 0.793 | [27] 0.825 | [28] 0.796 | [29] 0.858 | [30] 0.93 | [31] 0.778 | [32] 0.917 | [33] 0.835 | [34] 0.939 | [35] 0.682 | [36] 0.76 | [37] 0.892 | [38] 0.864 | [39] 0.761 | [40] 0.945 | [41] 0.843 | [43] 0.879 | [44] 0.776 | [45] 0.852 | [46] 0.942 | [47] 0.865 | [48] 0.936 | [49] 0.953 | [50] 0.836 | [51] 0.952 | [52] 0.745 | [53] 0.93 | [54] 0.939 | [55] 0.691 | [56] 0.95 | [57] 0.866 | [58] 0.751 | [59] 0.817 | [60] 0.848 | [61] 0.942 | [62] 0.701 | [63] 0.724 | [64] 0.749 | [65] 0.948 | [66] 0.891 | [67] 0.947 | [68] 0.964 | [69] 0.957 | [70] 0.944 | [71] 0.943
active: [25] 0.426 | [26] 0.788 | [42] 0.789
